ChEMBL document CHEMBL1961873, “Compounds: GSK PKIS; Assays: Nanosyn kinase panel” (2012)

target: cAMP-dependent protein kinase catalytic subunit alpha (Homo sapiens) (UniProt P17612); details: at 1 µM
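Note: mean percent inhibition of PKA.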

| Structure (SMILES) | inhibition |
| --- | --- |
| COc1ccc(-c2coc3ncnc(N)c23)cc1 | 1.74% |
| Cc1cc(O)cc(C)c1/C=C/c1cncc(-c2nn[nH]n2)c1 | -1.78% |
| NCc1ccc(-c2nc(-c3ccc(Cl)c(O)c3)c(-c3ccncc3)[nH]2)cc1 | 3.95% |
| Cc1ccc(C(=O)NC2CCCCC2)cc1-c1ccc(C(=O)NCC2CC2)cc1 | 1.86% |
| COc1cccc(-n2ncc3c(N/N=C/c4cccc(F)c4)ncnc32)c1 | -1.91% |
| [O-][S+]1CCN(Cc2ccc(-c3ccc4ncnc(Nc5ccc(OCc6ccccc6)c(F)c5)c4c3)o2)CC1 | 0.53% |
| COc1cc2c(cc1Nc1nc(N3CCc4ccccc43)c3cc[nH]c3n1)N(C(=O)CN(C)C)CC2 | 0.85% |
| COc1cc2ncn(-c3cc(OCc4ccccc4Cl)c(C(N)=O)s3)c2cc1OC | -0.94% |
| COc1ccccc1Nc1ncc(-c2ccccc2)o1 | 3.65% |
| c1cnn2ncc(-c3ccnc(Nc4ccc5c(c4)OCCO5)n3)c2c1 | 7.09% |
| CS(=O)(=O)CCN(CC#N)Cc1ccc(-c2ccc3ncnc(Nc4ccc(OCc5cccc(F)c5)c(Cl)c4)c3c2)o1 | -3.11% |
| CS(=O)(=O)CCNCc1ccc(-c2ccc3ncnc(Nc4ccc(OCc5cccc(F)c5)c(C(F)(F)F)c4)c3c2)o1 | 2.53% |
| COc1ccc(-c2nn3ncccc3c2-c2ccnc(Nc3ccc(Cl)c(C(F)(F)F)c3)n2)cc1 | 1.26% |
| CCn1c(-c2nonc2N)nc2ccncc21 | 1.02% |
| Nc1ncnc2occ(-c3ccc(NC(=O)Nc4cccc(C(F)(F)F)c4)cc3)c12 | 4.85% |
| CC(C)=Cc1cccc2c1/C(=N/Nc1ccc(S(N)(=O)=O)cc1)C(=O)N2 | 3.74% |
